# In PubChem BioAssay AID1159580 (chemical genetic matrix, 2015):
# Screen size: about 5,500 compounds; about 2,000 (36%) were called active. Not shown: some 18% with an inconclusive outcome. The list shows a part of the results. Values without a mark were called inactive. Cut-off read from the data, not from the text of the source: active = normalized growth mostly below about 0.91 (no sharp cut-off); inconclusive = no clear call, values can overlap the other calls; inactive = mostly above about 0.92.
# Test: chemical genetic growth profiling, strain panel (AID 1159580);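 note: tested at 20 µM; growth read once vehicle control cultures reached saturation at 30 °C; 1 = growth at the plate median or of vehicle wells; lower values mean less growth of the strain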
# Conditions: S. cerevisiae deletion strains, growth OD
# [1] = locus YHR030C, strain SLT2, hits give low values
# [2] = locus YJL187C, strain SWE1, hits give low values
# [3] = locus YHR079C, strain IRE1, hits give low values
# [4] = locus YJL095W, strain BCK1, hits give low values
# [5] = locus YJR066W, strain TOR1, hits give low values
# [6] = locus YLR113W, strain HOG1, hits give low values
# [7] = locus YNL183C, strain NPR1, hits give low values
# [8] = locus YOR231W, strain MKK1, hits give low values
# [9] = locus YPL256C, strain CLN2, hits give low values
compound,measurement,setting,value
COC(=O)C1Cc2c([nH]c3ccccc23)C2(CCN(C)CC2)N1 (stereo unspecified),normalized growth,"locus YAL013W, strain DEP1, hits give low values",1.01
same,normalized growth,"locus YBR229C, strain ROT2, hits give low values",0.989
same,normalized growth,"locus YDL101C, strain DUN1, hits give low values",0.995
same,normalized growth,"locus YDL134C, strain PPH21, hits give low values",0.981
same,normalized growth,"locus YDR150W, strain NUM1, hits give low values",0.986
same,normalized growth,"locus YEL061C, strain CIN8, hits give low values",0.993
same,normalized growth,"locus YGR078C, strain PAC10, hits give low values",0.993
same,normalized growth,[1],0.985
same,normalized growth,"locus YHR087W, strain rtc3, hits give low values",0.998
same,normalized growth,[2],0.996
same,normalized growth,"locus YJR043C, strain POL32, hits give low values",1
same,normalized growth,"locus YJR075W, strain HOC1, hits give low values",0.998
same,normalized growth,"locus YLR039C, strain RIC1, hits give low values",0.975
same,normalized growth,"locus YLR058C, strain SHM2 (second series), hits give low values",1.01
same,normalized growth,"locus YLR085C, strain ARP6, hits give low values",1.01
same,normalized growth,"locus YLR262C, strain YPT6, hits give low values",0.981
same,normalized growth,"locus YML094W, strain GIM5, hits give low values",0.961
same,normalized growth,"locus YMR219W, strain ESC1, hits give low values",0.995
same,normalized growth,"locus YMR263W, strain SAP30, hits give low values",1.02
same,normalized growth,"locus YNL128W, strain TEP1, hits give low values",0.973
same,normalized growth,"locus YNL153C, strain GIM3, hits give low values",0.999
same,normalized growth,"locus YNL298W, strain CLA4 (second series), hits give low values",1.02
same,normalized growth,"locus YNL322C, strain KRE1, hits give low values",0.987
same,normalized growth,"locus YNR030W, strain Alg12, hits give low values",1.01
same,normalized growth,"locus YOL006C, strain TOP1, hits give low values",1
same,normalized growth,"locus YPL055C, strain LGE1, hits give low values",1.01
same,normalized growth,"locus YPL241C, strain CIN2, hits give low values",0.977
same,normalized growth,"locus YPR135W, strain CTF4, hits give low values",0.944
CCCNCCCCCC[N+](C)(C)C,normalized growth,[1],1.02
same,normalized growth,[3],0.975
same,normalized growth,[4],0.979
same,normalized growth,[5],0.927
same,normalized growth,[6],1.02
same,normalized growth,[7],0.932
same,normalized growth,[8],0.984
same,normalized growth,[9],0.989
Cc1cc(-n2c(=O)[nH]c(=O)n(C)c2=O)ccc1Oc1ccc(SC(F)(F)F)cc1,normalized growth,"locus YAL021C, strain ccr4, hits give low values",0.925
same,normalized growth,"locus YAL026C, strain drs2, hits give low values",0.602 (active)
same,normalized growth,"locus YAL030W, strain snc1, hits give low values",0.565 (active)
same,normalized growth,"locus YBL061C, strain skt5, hits give low values",0.688 (active)
same,normalized growth,"locus YBR009C, strain hhf1, hits give low values",0.552 (active)
same,normalized growth,"locus YBR023C, strain chs3, hits give low values",0.742 (active)
same,normalized growth,"locus YBR171W, strain sec66, hits give low values",0.802 (active)
same,normalized growth,"locus YBR231C, strain swc5, hits give low values",0.868 (active)
same,normalized growth,"locus YBR279W, strain paf1, hits give low values",0.935
same,normalized growth,"locus YCL011C, strain gbp2, hits give low values",0.548 (active)
same,normalized growth,"locus YCL016C, strain dcc1, hits give low values",0.905 (active)
same,normalized growth,"locus YCL061C, strain MRC1, hits give low values",0.792 (active)
same,normalized growth,"locus YCL069W, strain vba3, hits give low values",0.978
same,normalized growth,"locus YCR088W, strain abp1, hits give low values",0.793 (active)
same,normalized growth,"locus YDL005C, strain med2, hits give low values",0.583 (active)
same,normalized growth,"locus YDL040C, strain nat1, hits give low values",0.863 (active)
same,normalized growth,"locus YDR001C, strain nth1, hits give low values",0.845 (active)
same,normalized growth,"locus YDR069C, strain doa4, hits give low values",0.941
same,normalized growth,"locus YDR137W, strain rgp1, hits give low values",0.405 (active)
same,normalized growth,"locus YDR159W, strain sac3, hits give low values",0.532 (active)
same,normalized growth,"locus YDR195W, strain ref2",0.418 (active)
same,normalized growth,"locus YDR297W, strain sur2, hits give low values",0.695 (active)
same,normalized growth,"locus YDR334W, strain swr1, hits give low values",0.855 (active)
same,normalized growth,"locus YDR335W, strain msn5, hits give low values",0.661 (active)
same,normalized growth,"locus YDR392W, strain spt3, hits give low values",0.141 (active)
same,normalized growth,"locus YEL003W, strain gim4, hits give low values",0.704 (active)
same,normalized growth,"locus YEL037C, strain rad23, hits give low values",0.933
same,normalized growth,"locus YEL061C, strain CIN8 (second series), hits give low values",0.647 (active)
same,normalized growth,"locus YER015W, strain faa2, hits give low values",0.994
same,normalized growth,"locus YER016W, strain bim1, hits give low values",0.935
same,normalized growth,"locus YER111C, strain swi4, hits give low values",0.75 (active)
same,normalized growth,"locus YER155C, strain BEM2 (second series), hits give low values",0.968
same,normalized growth,"locus YFR010W, strain ubp6, hits give low values",0.76 (active)
same,normalized growth,"locus YGL167C, strain pmr1, hits give low values",1.02
same,normalized growth,"locus YGL173C, strain kem1, hits give low values",0.895 (active)
same,normalized growth,"locus YGL227W, strain vid30, hits give low values",0.867 (active)
same,normalized growth,"locus YGL240W, strain doc1, hits give low values",0.629 (active)
same,normalized growth,"locus YGL253W, strain hxk2, hits give low values",0.701 (active)
same,normalized growth,"locus YHR013C, strain ard1, hits give low values",0.998
same,normalized growth,"locus YHR027C, strain rpn1, hits give low values",0.969
same,normalized growth,[1],0.811 (active)
same,normalized growth,[3],0.786 (active)
same,normalized growth,"locus YHR142W, strain chs7, hits give low values",0.318 (active)
same,normalized growth,"locus YJL092W, strain hpr5, hits give low values",0.844 (active)
same,normalized growth,"locus YJL095W, strain BCK1 (second series), hits give low values",0.754 (active)
same,normalized growth,[4],0.724 (active)
same,normalized growth,"locus YJL115W, strain asf1, hits give low values",0.926
same,normalized growth,"locus YJL129C, strain trk1, hits give low values",0.882
same,normalized growth,"locus YJL154C, strain vps35, hits give low values",0.644 (active)
same,normalized growth,"locus YJL164C, strain tpk1, hits give low values",0.346 (active)
same,normalized growth,"locus YJL166W, strain qcr8, hits give low values",0.383 (active)
same,normalized growth,[2],0.546 (active)
same,normalized growth,[5],0.75 (active)
same,normalized growth,"locus YKL160W, strain elf1, hits give low values",0.69 (active)
same,normalized growth,"locus YKR026C, strain gcn3, hits give low values",0.707 (active)
same,normalized growth,"locus YKR091W, strain srl3, hits give low values",0.908 (active)
same,normalized growth,"locus YLL001W, strain dnm1, hits give low values",0.844 (active)
same,normalized growth,"locus YLL026W, hits give low values",0.169 (active)
same,normalized growth,"locus YLL041C, strain sdh2, hits give low values",0.775 (active)
same,normalized growth,"locus YLR027C, strain aat2, hits give low values",0.589 (active)
same,normalized growth,[6],0.764 (active)
same,normalized growth,"locus YLR221C, strain rsa3, hits give low values",0.436 (active)
same,normalized growth,"locus YLR258W, strain gsy2, hits give low values",0.705 (active)
same,normalized growth,"locus YLR262C, strain YPT6 (second series), hits give low values",0.367 (active)
same,normalized growth,"locus YLR320W, strain mms22, hits give low values",0.823 (active)
same,normalized growth,"locus YLR342W, strain FKS1, hits give low values",0.864 (active)
same,normalized growth,"locus YLR357W, strain rsc2, hits give low values",0.581 (active)
same,normalized growth,"locus YLR370C, strain arc18, hits give low values",0.886 (active)
same,normalized growth,"locus YLR384C, strain iki3, hits give low values",1.03
same,normalized growth,"locus YML120C, strain ndi1, hits give low values",0.844 (active)
same,normalized growth,"locus YMR058W, strain fet3, hits give low values",0.705 (active)
same,normalized growth,"locus YMR125W, strain sto1, hits give low values",0.709 (active)
same,normalized growth,"locus YMR129W, hits give low values",1.02
same,normalized growth,"locus YMR205C, strain PFK2, hits give low values",0.705 (active)
same,normalized growth,"locus YMR231W, strain pep5, hits give low values",0.703 (active)
same,normalized growth,"locus YNL071W, strain lat1, hits give low values",0.422 (active)
same,normalized growth,[7],0.81 (active)
same,normalized growth,"locus YNL209W, strain ssb2, hits give low values",0.915 (active)
same,normalized growth,"locus YNL248C, strain rpa49, hits give low values",0.635 (active)
same,normalized growth,"locus YNL322C, strain KRE1 (second series), hits give low values",1.03
same,normalized growth,"locus YNR049C, strain mso1, hits give low values",0.98
same,normalized growth,"locus YOR001W, strain rrp6, hits give low values",0.888 (active)
same,normalized growth,"locus YOR070C, strain gyp1, hits give low values",0.754 (active)
same,normalized growth,"locus YOR080W, strain dia2, hits give low values",1.02
same,normalized growth,"locus YOR083W, strain WHI5, hits give low values",0.758 (active)
same,normalized growth,"locus YOR106W, strain vam3, hits give low values",0.424 (active)
same,normalized growth,[8],0.804 (active)
same,normalized growth,"locus YOR265W, strain rbl2, hits give low values",0.893 (active)
same,normalized growth,"locus YOR270C, strain vph1, hits give low values",0.344 (active)
same,normalized growth,"locus YOR290C, strain snf2, hits give low values",0.763 (active)
same,normalized growth,"locus YPL051W, strain arl3, hits give low values",0.636 (active)
same,normalized growth,"locus YPL078C, strain atp4, hits give low values",0.547 (active)
same,normalized growth,"locus YPL106C, strain sse1, hits give low values",0.469 (active)
same,normalized growth,"locus YPL240C, strain hsp82, hits give low values",0.954
same,normalized growth,[9],0.764 (active)
